# Unmarked numbers belong to inactive results. Records with an inconclusive call do not appear. A call without a number means that no potency is given here. Activity calls are given as the source filed them. Unless noted, calls come from the whole dose curve; as a rule, active = well fitted curve in the direction sought with a large enough effect in the repeat runs; inconclusive = weak or mixed curves; inactive = no such curve, though single readings can be large; an effect the other way counts as inactive or inconclusive.
# Assays:
# [1] = qHTS assay to test for compound auto fluorescence at 535 nm (green) in HEK293 cells (AID 720680)
# [2] = qHTS assay to test for compound auto fluorescence at 460 nm (blue) in HEK293 cell free culture (AID 720681)
# How it was run: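 Blue fluorescence (Ex 405/Em 460 nm, triamterene-equivalent) was read immediately after pin transfer of compound or DMSO into medium (DMEM, 10% FBS) without cells.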
# [3] = qHTS assay to test for compound auto fluorescence at 535 nm (green) in HEK293 cell free culture (AID 720682)
# How it was run: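 Cell-free medium (DMEM, 10% FBS) receives compound or DMSO by pintool. Plate read directly at Ex 485/Em 535 nm. Signal converted to fluorescein equivalency.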
# [4] = qHTS assay to test for compound auto fluorescence at 590 nm (red) in HEK293 cell free culture (AID 720683)
# How it was run: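 Red-channel autofluorescence of compounds in culture medium (DMEM, 10% FBS), no cells, measured at 540/590 nm. Rose Bengal sodium is the reference fluorophore for equivalence.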
# [5] = qHTS assay to test for compound auto fluorescence at 590 nm (red) in HepG2 cell free culture (AID 720684)
# How it was run: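 No cells present: MEM + 10% FBS only. Compound pinned in, red label read (540/590 nm). Activity = fluorescence equivalent to Rose Bengal sodium.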
# [6] = qHTS assay to test for compound auto fluorescence at 535 nm (green) in HepG2 cell free culture (AID 720686)
# [7] = qHTS assay to test for compound auto fluorescence at 460 nm (blue) in HepG2 cells (AID 720687)
# How it was run: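 Blue-channel autofluorescence (Ex/Em 405/460 nm, triamterene-equivalent) was measured after 1 hr compound exposure at 37 C, 5% CO2. Cells were HepG2, plated overnight at 37 C in MEM plus 10% FBS.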
# [8] = qHTS assay to identify small molecule antagonists of the glucocorticoid receptor (GR) signaling pathway - cell viability counter screen (AID 720693); note: nearly all actives have a fitted effect of over 55% in size
# [9] = qHTS assay for identifying genotoxic compounds that show differential cytotoxicity against isogenic chicken DT40 cell lines with known DNA damage response pathways - wild type cell line (AID 743012); note: nearly all actives have a fitted effect of over 60% in size; note: potency is the fitted concentration of half-maximal effect
# How it was run: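 Viability of DNA repair-proficient chicken DT40 cells was assessed by CellTiter-Glo luminescence following 40 h compound exposure at 37 C/5% CO2.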
# [10] = qHTS assay for identifying genotoxic compounds that show differential cytotoxicity against isogenic chicken DT40 cell lines with known DNA damage response pathways - Rev3 mutant cell line (AID 743014); note: nearly all actives have a fitted effect of over 55% in size; note: potency is the fitted concentration of half-maximal effect
# [11] = qHTS assay for identifying genotoxic compounds that show differential cytotoxicity against isogenic chicken DT40 cell lines with known DNA damage response pathways - Rad54/Ku70 mutant cell line (AID 743015); note: nearly all actives have a fitted effect of over 60% in size; note: potency is the fitted concentration of half-maximal effect
# [12] = qHTS assay to identify small molecule antagonists of the androgen receptor (AR) signaling pathway using the MDA cell line - cell viability counter screen (AID 743041; note: nearly all actives have a fitted effect of over 45% in size)
# How it was run: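 Using the breast carcinoma line MDA-kb2 AR-luc, test chemicals were co-incubated with R1881 for 16 h; CellTiter-Fluor reagent, added at 15.5 h, provided a fluorescence measure of live cells.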
# [13] = molecular target: Androgen receptor (Homo sapiens) (UniProt P10275); assay: qHTS assay to identify small molecule agonists of the androgen receptor (AR) signaling pathway (AID 743036; active = well fitted activation curve with a large enough effect in the signal ratio in the repeat runs, with a control signal flat, not every such curve was filed as active; the % refers to the signal ratio)
# Chain of Androgen receptor (Homo sapiens) (P10275 whole entry, looked up): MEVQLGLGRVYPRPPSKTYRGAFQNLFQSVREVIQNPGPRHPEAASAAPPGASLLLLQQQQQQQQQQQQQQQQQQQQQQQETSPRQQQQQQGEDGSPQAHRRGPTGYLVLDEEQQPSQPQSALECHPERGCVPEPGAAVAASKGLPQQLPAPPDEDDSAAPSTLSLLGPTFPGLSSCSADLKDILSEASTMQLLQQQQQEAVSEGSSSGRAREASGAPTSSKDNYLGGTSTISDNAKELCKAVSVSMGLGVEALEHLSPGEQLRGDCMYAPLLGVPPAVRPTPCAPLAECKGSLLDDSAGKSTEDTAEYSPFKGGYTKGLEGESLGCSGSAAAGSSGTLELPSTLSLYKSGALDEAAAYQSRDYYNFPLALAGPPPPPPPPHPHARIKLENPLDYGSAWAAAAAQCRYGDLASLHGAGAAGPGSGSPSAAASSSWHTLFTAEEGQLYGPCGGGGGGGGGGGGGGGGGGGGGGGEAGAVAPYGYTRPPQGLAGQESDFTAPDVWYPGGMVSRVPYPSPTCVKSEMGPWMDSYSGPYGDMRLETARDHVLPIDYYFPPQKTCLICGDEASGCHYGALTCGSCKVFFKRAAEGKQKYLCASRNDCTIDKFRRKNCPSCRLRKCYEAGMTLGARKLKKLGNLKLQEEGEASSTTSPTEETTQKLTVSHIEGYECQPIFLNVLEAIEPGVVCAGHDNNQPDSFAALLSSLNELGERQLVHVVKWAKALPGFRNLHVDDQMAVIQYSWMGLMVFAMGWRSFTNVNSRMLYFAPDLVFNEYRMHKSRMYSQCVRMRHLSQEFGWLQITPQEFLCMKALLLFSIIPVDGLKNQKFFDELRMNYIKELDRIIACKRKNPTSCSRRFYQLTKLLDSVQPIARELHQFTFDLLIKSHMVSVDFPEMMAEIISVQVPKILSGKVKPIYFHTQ
# How it was run: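 AR-bla HEK293 cells, 2,000/well; 4 h preincubation 37C/5% CO2; compound (DMSO) 16 h at 37C; LiveBLAzer B/G FRET substrate 2 h RT; fluorescence intensity read-out.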
# [14] = molecular target: Androgen receptor (Homo sapiens) (UniProt P10275); assay: qHTS assay to identify small molecule agonists of the androgen receptor (AR) signaling pathway using the MDA cell line (AID 743040; note: nearly all actives have a fitted effect of over 20% in size)
# How it was run: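 Stable MMTV-luciferase reporter in MDA-kb2 cells; note the promoter carries GR as well as AR response elements. 16 h compound treatment, 37C, 0% CO2; ONE-Glo luminescence endpoint.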
# [15] = molecular target: Androgen receptor (Homo sapiens) (UniProt P10275); assay: qHTS assay to identify small molecule antagonists of the androgen receptor (AR) signaling pathway using the MDA cell line (AID 743042; note: nearly all actives have a fitted effect of over 55% in size)
# How it was run: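 Antagonist mode: compounds plus R1881 agonist added to MDA-kb2 AR-luc cells, incubated 16 h at 37C. Luciferase reporter luminescence quantified, with multiplexed CellTiter-Fluor readout for cell viability.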
# [16] = molecular target: Glucocorticoid receptor (Homo sapiens) (UniProt P04150); assay: qHTS assay to identify small molecule agonists of the glucocorticoid receptor (GR) signaling pathway (AID 720691; active = well fitted activation curve with a large enough effect in the signal ratio in the repeat runs, not every such curve was filed as active; the % refers to the signal ratio; note: potency is the fitted concentration of half-maximal effect)
# Chain of Glucocorticoid receptor (Homo sapiens) (P04150 whole entry, looked up): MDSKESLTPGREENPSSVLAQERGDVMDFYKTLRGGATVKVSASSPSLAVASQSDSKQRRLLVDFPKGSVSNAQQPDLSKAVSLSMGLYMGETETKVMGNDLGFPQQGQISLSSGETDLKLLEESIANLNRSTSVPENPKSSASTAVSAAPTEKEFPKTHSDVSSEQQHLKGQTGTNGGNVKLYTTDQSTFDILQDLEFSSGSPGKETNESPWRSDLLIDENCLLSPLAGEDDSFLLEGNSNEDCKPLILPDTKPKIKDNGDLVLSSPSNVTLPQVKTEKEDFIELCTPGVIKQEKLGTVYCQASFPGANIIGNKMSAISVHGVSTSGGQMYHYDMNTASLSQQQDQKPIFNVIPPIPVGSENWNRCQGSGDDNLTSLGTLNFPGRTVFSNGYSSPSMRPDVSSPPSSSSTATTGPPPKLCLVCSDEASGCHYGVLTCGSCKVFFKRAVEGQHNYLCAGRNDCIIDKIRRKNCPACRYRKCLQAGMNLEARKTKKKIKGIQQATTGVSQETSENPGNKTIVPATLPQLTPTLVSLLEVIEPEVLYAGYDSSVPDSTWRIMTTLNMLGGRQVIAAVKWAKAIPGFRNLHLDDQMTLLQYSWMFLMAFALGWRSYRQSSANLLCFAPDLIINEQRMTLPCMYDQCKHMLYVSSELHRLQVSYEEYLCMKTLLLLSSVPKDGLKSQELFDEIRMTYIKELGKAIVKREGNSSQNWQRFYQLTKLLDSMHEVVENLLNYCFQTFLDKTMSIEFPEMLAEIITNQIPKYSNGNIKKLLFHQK
# How it was run: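 Compounds in DMSO, alongside positive controls, were added to GR-bla HeLa reporter cells and incubated 18 h at 37 C; GRE-driven beta-lactamase was detected by fluorescence after 2 h with FRET substrate at room temperature.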
# [17] = molecular target: Glucocorticoid receptor (Homo sapiens) (UniProt P04150); assay: qHTS assay to identify small molecule antagonists of the glucocorticoid receptor (GR) signaling pathway (AID 720692; active = well fitted inhibition curve with a large enough effect in the signal ratio in the repeat runs, not every such curve was filed as active; the % refers to the signal ratio)
# How it was run: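 In a 1536-well cell format, compounds were added 4 h after seeding GR-bla HeLa cells, together with dexamethasone at 5 nM final; reporter activity was measured by FRET-substrate fluorescence following 18 h at 37 C.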
# [18] = qHTS assay to identify small molecule antagonists of the androgen receptor (AR) signaling pathway - cell viability counter screen (AID 743033; note: nearly all actives have a fitted effect of over 45% in size)
# [19] = molecular target: Androgen receptor (Homo sapiens) (UniProt P10275); assay: qHTS assay to identify small molecule antagonists of the androgen receptor (AR) signaling pathway (AID 743035; active = well fitted inhibition curve with a large enough effect in the signal ratio in the repeat runs, not every such curve was filed as active; the % refers to the signal ratio)
# How it was run: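 Reporter HEK293 cells were exposed to compounds and R1881 overnight (16 h, 37C); beta-lactamase activity was then quantified by FRET fluorescence.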
# [20] = qHTS assay to test for compound auto fluorescence at 460 nm (blue) in HepG2 cell free culture (AID 720685)
# How it was run: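 Cell-free plates of MEM plus 10% FBS received 23 nL compound or DMSO vehicle; blue-channel (405/460 nm) intensity scored against triamterene as reference fluorophore.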
structure (smiles),measurement,setting,value
N[C@@H](CCC(=O)N[C@@H](CS)C(=O)NCC(=O)O)C(=O)O,outcome,[1],inactive
same,outcome,[2],inactive
same,outcome,[3],inactive
same,outcome,[4],inactive
same,outcome,[5],inactive
same,outcome,[6],inactive
same,outcome,[7],inactive
same,outcome,[8],inactive
same,Potency,[9],inactive
same,Potency,[10],inactive
same,Potency,[11],inactive
same,Potency,[12],inactive
CCCC/C=C/C=C\C=O,outcome,[1],inactive
same,outcome,[2],inactive
same,outcome,[3],inactive
same,outcome,[4],inactive
same,outcome,[5],inactive
same,outcome,[6],inactive
same,outcome,[7],inactive
same,outcome,[8],inactive
same,Potency,[11],61.1 µM (active)
same,outcome,[13],inactive
same,outcome,[14],inactive
same,Potency,[12],inactive
same,Potency,[15],inactive
COc1ccc(C2CNC(=O)C2)cc1OC1CCCC1 (stereo not drawn),"fluorescence, % of fluorescein",[1],0.0387% [at 18.6 µM]
same,"fluorescence, % of fluorescent control",[2],-0.0755% [at 18.6 µM]
same,activity change,[3],0.0153% [at 18.6 µM]
same,"fluorescence, % of fluorescent control",[4],-0.222% [at 18.6 µM]
same,"fluorescence, % of Rose Bengal",[5],0.472% [at 18.6 µM]
same,"fluorescence, % of fluorescein control",[6],-0.0056% [at 18.6 µM]
same,"fluorescence, % of fluorescent control",[7],-0.0914% [at 18.6 µM]
same,Potency,[16],inactive
same,outcome,[17],inactive
same,outcome,[8],inactive
same,Potency,[9],inactive
same,Potency,[10],inactive
same,Potency,[11],inactive
same,Potency,[18],inactive
same,Potency,[12],inactive
CC(C)CCCC(C)(C)O,outcome,[1],inactive
same,outcome,[2],inactive
same,outcome,[3],inactive
same,outcome,[4],inactive
same,outcome,[5],inactive
same,outcome,[6],inactive
same,outcome,[7],inactive
same,outcome,[8],inactive
same,Potency,[9],inactive
same,Potency,[12],inactive
OC[C@H](Cc1cccc(O)c1)[C@H](CO)Cc1cccc(O)c1,outcome,[1],inactive
same,outcome,[2],inactive
same,outcome,[3],inactive
same,outcome,[4],inactive
same,outcome,[5],inactive
same,outcome,[6],inactive
same,outcome,[7],inactive
same,Potency,[16],inactive
same,outcome,[17],inactive
same,outcome,[8],inactive
same,Potency,[18],inactive
same,Potency,[12],inactive
Cc1ccc(C=O)cc1C,outcome,[1],inactive
same,outcome,[2],inactive
same,outcome,[3],inactive
same,outcome,[4],inactive
same,outcome,[5],inactive
same,outcome,[6],inactive
same,outcome,[7],inactive
same,Potency,[16],inactive
same,outcome,[17],inactive
same,outcome,[8],inactive
same,Potency,[9],inactive
same,Potency,[10],inactive
same,Potency,[11],inactive
same,Potency,[18],inactive
CCCCCCCCCCl,outcome,[1],inactive
same,outcome,[2],inactive
same,outcome,[3],inactive
same,outcome,[4],inactive
same,outcome,[5],inactive
same,outcome,[6],inactive
same,outcome,[7],inactive
same,outcome,[8],inactive
same,Potency,[9],inactive
same,Potency,[10],inactive
same,Potency,[18],inactive
same,Potency,[12],inactive
O=Cc1ccc(Cl)c(Cl)c1,outcome,[1],inactive
same,outcome,[2],inactive
same,outcome,[3],inactive
same,outcome,[4],inactive
same,outcome,[5],inactive
same,outcome,[6],inactive
same,outcome,[7],inactive
same,Potency,[16],inactive
same,outcome,[17],inactive
same,Potency,[9],inactive
same,Potency,[11],inactive
same,Potency,[18],inactive
same,Potency,[12],inactive
Oc1cn2c(n1)Nc1ccc(Cl)c(Cl)c1C2,outcome,[1],inactive
same,outcome,[2],inactive
same,outcome,[3],inactive
same,outcome,[4],inactive
same,outcome,[5],inactive
same,outcome,[6],inactive
same,outcome,[7],inactive
same,Potency,[16],inactive
same,outcome,[8],inactive
same,Potency,[9],inactive
same,Potency,[10],inactive
same,Potency,[18],inactive
same,Potency,[19],inactive
same,outcome,[13],inactive
same,outcome,[14],inactive
same,Potency,[12],inactive
same,Potency,[15],inactive
Cc1cccc(C)c1NC(=O)c1ccccc1C(=O)O,outcome,[2],inactive
same,outcome,[3],inactive
same,outcome,[4],inactive
same,outcome,[5],inactive
same,outcome,[20],inactive
same,outcome,[6],inactive
same,outcome,[7],inactive
same,Potency,[16],inactive
same,outcome,[17],inactive
same,outcome,[8],inactive
same,Potency,[9],inactive
same,Potency,[10],inactive
same,Potency,[11],inactive
same,Potency,[18],inactive
same,Potency,[19],inactive
same,outcome,[13],inactive
same,outcome,[14],inactive
same,Potency,[12],inactive
same,Potency,[15],inactive
CC1(C)S[C@@H]2[C@H](N=CN3CCCCCC3)C(=O)N2[C@H]1C(=O)O,outcome,[2],inactive
same,outcome,[3],inactive
same,outcome,[4],inactive
same,outcome,[5],inactive
same,outcome,[20],inactive
same,outcome,[6],inactive
same,outcome,[7],inactive
same,Potency,[16],21.3 µM (active)
same,outcome,[17],inactive
same,outcome,[8],inactive
same,Potency,[9],inactive
same,Potency,[10],inactive
same,Potency,[11],inactive
same,Potency,[18],inactive
same,Potency,[12],inactive
CC(CC=O)CCCC(C)(C)O (stereo not drawn),outcome,[1],inactive
same,outcome,[2],inactive
same,outcome,[3],inactive
same,outcome,[4],inactive
same,outcome,[5],inactive
same,outcome,[6],inactive
same,outcome,[7],inactive
same,Potency,[16],inactive
same,outcome,[17],inactive
same,outcome,[8],inactive
same,Potency,[9],inactive
same,Potency,[18],inactive
same,Potency,[19],inactive
same,outcome,[13],inactive
same,outcome,[14],inactive
same,Potency,[12],inactive
same,Potency,[15],inactive
O=C(O)Cc1ccc(Cl)cc1Cl,outcome,[1],inactive
same,outcome,[2],inactive
same,outcome,[3],inactive
same,outcome,[4],inactive
same,outcome,[5],inactive
same,outcome,[6],inactive
same,outcome,[7],inactive
same,outcome,[17],inactive
same,outcome,[8],inactive
same,Potency,[9],61.1 µM (active)
same,Potency,[10],27.3 µM (active)
same,Potency,[19],inactive
same,outcome,[14],inactive
same,Potency,[12],inactive
same,Potency,[15],inactive
O=S(=O)(O)c1ccc2cc(O)c(S(=O)(=O)O)cc2c1,outcome,[1],inactive
same,outcome,[3],inactive
same,outcome,[4],inactive
same,outcome,[5],inactive
same,outcome,[6],inactive
same,outcome,[7],inactive
same,Potency,[16],inactive
same,outcome,[17],inactive
same,outcome,[8],inactive
same,Potency,[9],inactive
same,Potency,[10],inactive
same,Potency,[11],inactive
same,Potency,[18],inactive
same,Potency,[12],inactive
